A selection: hits, their analogues and other compounds. The true share with any hit is near 1.3%.
Rango release inh: qHTS Assay for Inhibitors of RanGTP induced Rango (Ran-regulated importin-beta cargo) - Importin beta complex dissociation. Snurportin-1 (Homo sapiens) + GTP-binding nuclear protein Ran (Homo sapiens) + Importin …. Biochemical FRET Rango-importin beta, RanGTP-induced dissociation. Potency, µM (series often up to 46.1 µM), without a hit: at the top dose activity change, negative = inhibition. 0.071% of 340,000 active. AID 540253, 2011; note: potency is the fitted concentration of half-maximal effect; % of control where 0% means no effect; nearly all actives have a fitted effect of over 45% in size
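Rango FRET biosensor (snurportin-1 IBB flanked by N-terminal EYFP and C-terminal CFP10) at 0.1 uM, with 0.25 uM importin beta in PBS, 1mM DTT, 0.02% Tween-20, 0.1% BSA. 0.6 uM Ran, 2mM GTP and 0.2 uM RCC1 were then added for 45 min at room temperature. Inhibition read as loss of FRET rise.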
KCNH2 WT inh: qHTS for Inhibitors of KCHN2 3.1: Wildtype qHTS. Voltage-gated inwardly rectifying potassium channel KCNH2 (Homo sapiens), Q12809. activity change, % at 1.84 µM. AID 720551, 2013. 0.37% of 340,000 active. U2OS, BacMam KCNH2, thallium flux FluxOr; hits give low values;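 active = maximum activity change below -70%; inconclusive = maximum activity change between -70% and -50%; inactive = maximum activity change above -50%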; note: % is set by controls: 0 for no effect and ±100 for the full control effect
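U2OS cells were transduced with wild-type KCNH2 virus (2.03 x 10^8 / mL) for 4 h at room temperature, then cultured overnight at 37 C. Thallium flux was read with FluxOr dye. Rate constants were normalized to DMSO controls.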
Rango complex inh: qHTS Assay for Inhibitors of Rango (Ran-regulated importin-beta cargo) - Importin beta complex formation; 0.031% of 340,000 active; AID 540263, 2011; Rango CFP/YFP FRET sensor + importin beta, 45 min; Importin subunit beta-1 (Homo sapiens), Q14974; Potency, µM (doses to about 92.2 µM), inactives show at the highest dose inhibition of complex formation;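 note: potency is the fitted concentration of half-maximal effect; 0% = DMSO wells and 100% = buffer wells lacking importin beta; nearly all actives have a fitted effect of over 15% in size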
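Inhibition scored from the CFP 486 nm/YFP 530 nm FRET ratio 45 min after adding 0.125 microM importin beta to 50 nM Rango biosensor preincubated 5 min with compound (room temperature, PBS with DTT, Tween-20, BSA). No-importin wells as positive control.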
KCNH2 3.1 block: qHTS for Inhibitors of KCHN2 3.1: Mutant qHTS | Potassium voltage-gated channel subfamily H member 2, brain isoform KCNH2 3.1 (human) | U2OS KCNH2 3.1, thallium flux FluxOr; hits give low values | activity change, % (tested at about 1.8 µM) | 0.95% of 340,000 active;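 active = maximum activity change below -70%; inconclusive = maximum activity change from -70% to -50%; inactive = maximum activity change above -50%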;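 note: thallium influx rate constant from kinetic fluorescence after stimulation buffer; % is set by controls: 0 for no effect and ±100 for the full control effect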
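U2OS cells transduced with KCNH2 3.1 mutant virus (1.77 x 10^8 /mL, 4 h), plated overnight at 37 C, loaded 45 min with FluxOr dye plus Red40 quencher. Thallium flux rate constant from kinetic reads after stimulation buffer, normalised to controls.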
An asterisk follows results filed as active; ? = inconclusive; · = not tested or not shown. Unless noted, calls come from the whole dose curve.

SMILES | Rango release inh | KCNH2 WT inh | Rango complex inh | KCNH2 3.1 block
Cn1c(SCC(=O)NCC2CCCO2)nnc1-c1ccco1 (centres undefined) | -4% | -5 | 2% | 3
COc1ccc(/C=C(\NC(=O)c2ccc(C)cc2)C(=O)Nc2ccc(C(=O)O)cc2)cc1 | 0% | -8 | 7% | -10
O=C(NNC(=O)c1ccccc1O)c1ccc(S(=O)(=O)Nc2ccccc2)cc1 | -6% | -88* | 0% | 5
CCC(CC)c1nnc(NC(=O)c2nc3nc(C)cc(C)n3n2)s1 | ? | 4 | 1% | -110*
O=C(Cn1nnc(-c2ccccc2F)n1)N1CCCCC1 | -8% | -7 | 1% | -134*
CC1CCN(C(=O)C(C)NCc2ccc(F)cc2)CC1 (centres undefined) | 12% | -4 | 6% | 1
Cc1ccc(-n2cc(CNCCn3nc(C)cc3C)c(-c3ccc(F)cc3)n2)cc1 | 22% | -29 | -1% | -79*
O=C(Nc1ccc(F)cc1)c1sc2cc(C(F)(F)F)cnc2c1-c1cccs1 | -9% | -4 | ? | -49
CC1CC(C)CN(C(=O)COC(=O)/C=C/c2cccc([N+](=O)[O-])c2)C1 (centres undefined) | -2% | 4 | ? | -109*
N=c1c(C(=O)NC2CCCC2)cc2c(=O)n3ccccc3nc2n1CC1CCCO1 (centres undefined) | ? | -22 | ? | -38
COc1cccc(OC)c1OCCCc1c(C)n[nH]c1C | -13% | -4 | -1% | 24
CCOCCCNC(=S)N1CCC(C(=O)c2ccc3c(c2)OCCO3)CC1 | -1% | 2 | ? | -170*
Cc1nn(Cc2ccc([N+](=O)[O-])cc2)c(=O)n1-c1ccc(Cl)cc1 | -6% | 3 | -3% | -78*
COc1ccc(C2N(S(=O)(=O)c3ccc(C)cc3)CCN2S(=O)(=O)c2ccc(C)cc2)cc1 | 0% | -6 | -3% | -72*
CNC(=S)N(CCc1c(C)[nH]c2ccccc12)Cc1cccnc1 | 9% | -133* | -1% | -191*
Cc1ccc(Sc2ccc(CO)cc2[N+](=O)[O-])cc1 | 11% | 2 | -1% | 7
CCOC(=O)Cc1csc(NC(=S)NC(=O)c2ccccc2)n1 | 0% | 3 | 0% | 1
COC(=O)c1cccc(C23CC4(C2)[C@H](CN(C)[C@@H]4c2ccccc2)C3c2ccc(C(F)(F)F)cc2)c1 (some centres undefined) | -6% | -11 | 2% | -28
CCCCC1=CC2=CC(=O)C(C)(OC(=O)CC)C(=O)C2=CN1CC(C)C (centres undefined) | ? | 15 | ? | 24
CN1C[C@@H]2C(c3ccccc3)C3(c4ccc(C#N)cc4)CC2(C3)[C@H]1c1ccccc1 (some centres undefined) | 5% | -45 | 0% | -112*
O=C(c1ccc2c(c1)OCCCO2)N1CCCCC1 | 16% | -2 | -1% | -109*
O=C(Nc1nc2c(F)cc(F)cc2s1)c1ccc([N+](=O)[O-])o1 | -12% | 4 | -3% | 9
COC(=O)c1cc(S(=O)(=O)NCc2ccccc2Cl)c[nH]1 | 2% | 27 | -2% | 0
CCn1c(N2CCN(Cc3ccc([N+](=O)[O-])cc3)CC2)nc2ccccc21 | 1% | -87* | -5% | -94*
Cn1cc(CNCCCn2ncc3ccccc32)c(-c2ccccc2F)n1 | 22% | 14 | 4% | -97*
SMILES | Rango release inh | KCNH2 WT inh | Rango complex inh | KCNH2 3.1 block
c1cncc(CNC2CCCc3ccccc32)c1 (centres undefined) | 3% | -18 | 2% | -99*
CCN(CC(=O)Nc1ccc2c(c1)OCCO2)CC(=O)Nc1ccc(C)c(S(=O)(=O)N(C)C)c1 | 3% | -12 | -3% | 11
Cc1cccn2c(=O)c3cc(C#N)c(=N)n(CCN4CCOCC4)c3nc12 | 8.2µM* | -6 | ? | 10
Cc1c(C=O)c2ccccc2n1CC(=O)NCc1ccccc1 | -16% | -2 | -2% | 35
CCN(CC)c1ccc(-c2c(C#N)c(N)nc(OC)c2C#N)cc1 | ? | -9 | ? | -70*
Cc1cc(=O)oc2cc(NS(=O)(=O)c3ccccc3)ccc12 | 16µM* | -6 | -11% | 0
COc1ccc(S(=O)(=O)N(C)CC(=O)N2CCCCCC2)cc1 | -20% | -18 | 4% | 7
O=C(NN1C(=O)NC2(CCCCC2)C1=O)c1cccs1 | ? | 8 | -1% | 12
O=C(Nc1cccc(-c2cccc(Cl)c2)c1)C1CCN(Cc2ccccn2)CC1 | -5% | ? | 0% | -72*
Cc1cc(C)c(S(=O)(=O)Nc2cc(SCC(=O)O)c(O)c3ccccc23)cc1C | -2% | -6 | -4% | -5
CC(C)C(NC(=O)c1c(F)cccc1F)C(=O)N1CCN(S(=O)(=O)/C=C/c2ccccc2)CC1 (centres undefined) | 0% | 12 | 0% | -15
O=C(c1ccccc1)c1ccc(OCC(O)CNCc2ccc(F)cc2)cc1 (centres undefined) | 1% | 42 | 0% | -29
CCC(C)NC(=O)CN1C(=O)NC2(CCc3ccccc3C2)C1=O (centres undefined) | 13% | 0 | ? | -77*
Cc1cc(O)ccc1C1(c2ccc(O)cc2C)OC(=O)c2ccccc21 | 5% | 5 | -1% | 6
Nc1cccc(-c2nnc3n2CCCCC3)c1 | 7% | -4 | 0% | 2
CCNC(=S)N1CCC(C(=O)c2ccc3c(c2)OCCO3)CC1 | 0% | 6 | -2% | 6
CN(C(=O)COC(=O)c1ccc(Cl)s1)C1(C#N)CCCCC1 | -10% | 1 | 3% | -7
O=[N+]([O-])c1ccc(COc2ncnc3ccccc23)cc1 | 0% | -163* | -1% | -192*
COC(=O)c1[nH]c2cc(OC)ccc2c1NC(=O)CCN1CCN(c2cccc(C)c2C)CC1 | -14% | 6 | -4% | -91*
Cc1ccc(C(=O)C(C)OC(=O)CCN2C(=O)C3C4C=CC(C5CC45)C3C2=O)cc1 (centres undefined) | 7% | -10 | -2% | 1
O=c1oc2ccccc2cc1-c1nc2c(s1)CCc1ccccc1-2 | ? | -4 | ? | -28
CCN(CC)CCN(C(=O)/C=C/c1cccs1)c1nc2ccc(F)cc2s1 | 2% | -22 | -2% | -28

Screening data (PubChem BioAssay)
